Sampled rows, rich in hits. Any-hit rate of the full collection: about 6.9%.
SKKanGAS inh – SKKanGAS growth inhibition. S. pyogenes SKKanGAS, kanamycin growth, BacTiter-Glo, 6 h. inhibition, % at 7.5 µM. 300,000 tested, 1.3% active;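 active = mean replicate score, as percent of positive control median, at least 50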;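 note: strain carries kanamycin resistance gene driven by streptokinase promoter and grows in 40 µg/ml kanamycin; loss of luminescence reflects streptokinase promoter inhibition or plain growth inhibition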
Beta cell apopt – blocks beta cell apoptosis | INS-1E cytokine-induced death, ATP luminescence, 48 h; percent of positive-control rescue, neutral wells zero | protection from apoptosis, % (concentration not given with the values) | 300,000 tested, 0.8% active | AID 435005;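 active = Every replicate reaches about 75%, or at least half do and their mean reaches it too, limit read from the data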;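 note: higher means more ATP so stronger rescue from cytokine killing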
GRIN3A LBD mod – NR3A (human) ligand-binding domain modulation; NR3A LBD differential scanning fluorimetry, Tm shift; 0% = protein alone, 100% = glycine-bound protein; Tm shift relative to glycine control, % at 25 µM; 340,000 tested, 2.5% active; AID 1259313;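 active = melting temperature shift of at least 10% of the positive control shift, at one fixed dose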
Mdm2-MdmX inh – disrupts the human Mdm2-MdmX interaction | AID 485346 | inhibition, % at 8 µM | 330,000 tested, 3% active | O15151+Q00987 | SaOS-2 split-luciferase Mdm2/MdmX complementation, luminescence;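 active = inhibition of at least 50% at 8 µM in the primary screen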
Target sequence (O15151 whole entry, looked up): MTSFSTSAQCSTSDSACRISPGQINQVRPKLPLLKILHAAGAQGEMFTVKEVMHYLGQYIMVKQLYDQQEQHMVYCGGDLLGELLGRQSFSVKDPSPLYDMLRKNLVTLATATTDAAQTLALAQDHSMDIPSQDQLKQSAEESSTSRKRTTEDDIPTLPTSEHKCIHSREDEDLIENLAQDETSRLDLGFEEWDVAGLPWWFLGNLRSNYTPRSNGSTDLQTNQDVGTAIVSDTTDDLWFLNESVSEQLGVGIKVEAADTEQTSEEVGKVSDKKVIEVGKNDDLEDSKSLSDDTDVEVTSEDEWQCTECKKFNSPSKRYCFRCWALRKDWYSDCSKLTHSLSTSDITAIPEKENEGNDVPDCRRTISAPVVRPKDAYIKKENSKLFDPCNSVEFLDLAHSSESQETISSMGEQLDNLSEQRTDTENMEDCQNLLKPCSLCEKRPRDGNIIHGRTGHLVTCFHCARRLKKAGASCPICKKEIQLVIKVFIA
Target sequence (Q00987 whole entry, looked up): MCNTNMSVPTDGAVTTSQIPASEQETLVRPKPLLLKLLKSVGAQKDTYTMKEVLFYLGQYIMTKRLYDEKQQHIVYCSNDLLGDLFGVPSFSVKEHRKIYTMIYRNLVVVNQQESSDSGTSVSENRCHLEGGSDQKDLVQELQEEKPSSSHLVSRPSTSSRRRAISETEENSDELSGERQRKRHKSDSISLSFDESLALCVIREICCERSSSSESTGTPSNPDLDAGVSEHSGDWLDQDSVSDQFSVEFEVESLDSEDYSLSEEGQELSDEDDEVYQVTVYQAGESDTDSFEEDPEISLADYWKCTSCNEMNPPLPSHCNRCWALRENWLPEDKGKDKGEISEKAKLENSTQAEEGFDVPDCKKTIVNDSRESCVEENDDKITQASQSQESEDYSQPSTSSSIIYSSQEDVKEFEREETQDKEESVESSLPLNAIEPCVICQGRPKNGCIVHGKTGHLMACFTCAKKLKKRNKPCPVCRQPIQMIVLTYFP
MPTP block – blocks calcium-induced mitochondrial swelling; 360,000 tested, 1.4% active; inhibition, % at 10 µM; isolated mouse mitochondria, Ca2+ swelling absorbance, 30 min; AID 602449;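 active = inhibition of 50% or more, scaled per plate between neutral and stimulator controls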
CSC inhib – cancer stem cell inhibition | cancer stem cell-like cells viability, luminescence | inhibition, % at 7.5 µM | 300,000 tested, 1.1% active | AID 2717; in the data active = inhibition above about 75%; tested in HMLE shEcad cells
MPTP counter – Rhodamine 123 counter-screen of mitochondrial pore hits | shares compounds with MPTP block | isolated mitochondria, membrane potential, Rhodamine 123 fluorescence | inhibition, % at 10 µM | 5,000 tested, 78% active | AID 624504; in the data active = inhibition above about 22%
Numbers stand for hits; - = inactive; . = not tested or not shown.

SMILES | SKKanGAS inh | Beta cell apopt | GRIN3A LBD mod | Mdm2-MdmX inh | MPTP block | CSC inhib | MPTP counter
Cc1cc(C)c(NC(=O)/C(C#N)=C/c2ccc(OCc3ccc(F)cc3)cc2)c(C)c1 | - | - | - | - | 85 | - | 22
c1ccc2sc(NC3=NCN(C4CCCCCC4)CN3)nc2c1 | - | - | - | - | 95 | - | -
O=C(Cc1ccc(Cl)cc1)N/N=C/c1ccccc1 | - | - | - | - | - | - | .
COc1ccccc1C(=O)Nc1cc(Cl)ccc1O | - | - | 10.9 | - | 66.9 | - | 36.1
COc1ccc(Cl)cc1NC(=O)c1ccccc1C | - | - | - | - | - | - | .
Cc1cccc(C(=O)NC2CCN(C(=O)Nc3ccc(F)cc3)CC2)c1 | - | - | - | - | - | - | .
CCOc1ccccc1NC(=O)COC(=O)COc1cccc2c1OC(C)(C)C2 | . | . | . | . | - | . | .
Cc1ccc(C)c(NC(=O)C(Sc2nc3ccc(C)cc3[nH]2)c2ccccc2)c1 (centres undefined) | - | - | - | - | 84 | - | 92
O=C1N/C(=C\c2ccc(O)cc2)C(=O)c2ccccc21 | - | - | - | - | 73.1 | - | -
O=C(Nc1ccccc1)Nc1cccc(C(F)(F)F)c1 | - | - | 27 | - | 96 | - | 97
COc1ccccc1-n1c(SCC(=O)c2ccc(O)cc2O)nc2cc([N+](=O)[O-])ccc21 | - | - | 30 | - | 88 | . | 66
CCN(CC)S(=O)(=O)c1cccc(C(=O)N/N=C/c2ccc(N3CCOCC3)cc2)c1 | - | - | - | - | - | - | .
CN(Cc1ccc(OCC(O)CN2CCCCC2)cc1)Cc1ccnc2ccccc12 (centres undefined) | - | . | - | . | 95 | . | 106
Cc1c(C(C)C)c(=O)n(-c2ccc(S(=O)(=O)NC3CCCCC3)cc2)n1C | - | - | - | - | - | - | .
CCc1ccc(OCC(=O)NC(NC(=S)Nc2ccccc2C)C(Cl)(Cl)Cl)cc1 (centres undefined) | - | - | 15.3 | - | 80.6 | - | 86.6
O=C(NCc1csc(-c2cccs2)n1)Nc1cccc(Cl)c1 | - | - | - | - | 76 | - | 82
CCOC(=O)c1ccc(NC(=S)NCc2ccc(F)cc2)cc1 | - | - | - | - | 88.3 | - | 81.9
COc1ccc(CNC(=S)Nc2cccc(Cl)c2)cc1 | - | . | - | - | 74.7 | - | 100.0
O=C(Nc1cccc(C(F)(F)F)c1)C(Sc1ncnc2ccccc12)c1ccccc1 (centres undefined) | - | - | 18 | - | 60 | - | 68
O=C1CC(NS(=O)(=O)c2ccccc2F)CN1c1ccc2c(c1)OCCO2 (centres undefined) | - | . | - | - | - | - | .
CC1(C)CC(=Cc2cc(O)ccc2[N+](=O)[O-])C(=O)c2ccccc21 | . | . | . | . | 91 | . | 94
CCOc1ccccc1C(=O)Nc1cc(Cl)ccc1O | 54.1 | - | 15.7 | - | 92.2 | . | 75.8
O=C(Nc1cc(S(=O)(=O)N2CCCCC2)ccc1O)c1ccccc1NS(=O)(=O)c1ccc(F)cc1 | - | - | 21.0 | - | 96.9 | - | 71.4
Cc1sc2nc(C3CC3)nc(SCC(=O)N3CCc4ccccc4C3)c2c1C | - | - | - | - | - | - | .
N#CC(c1ccc(Cl)cc1)N1CCOCC1 (centres undefined) | - | - | - | - | - | - | .
SMILES | SKKanGAS inh | Beta cell apopt | GRIN3A LBD mod | Mdm2-MdmX inh | MPTP block | CSC inhib | MPTP counter
Cc1ccc(Cl)cc1NC(=O)c1ccccc1OCC(=O)Nc1ccc(Cl)cc1 | - | - | 29.5 | - | 88.2 | 78.0 | 92.9
CC1(C)C(=O)Nc2ccccc2N1C(=O)CSc1nc(-c2ccccc2)cs1 | - | . | - | - | 98 | . | 70
O=C(Nc1cccc(Cl)c1)Nc1sccc1-c1nc2ccccc2s1 | - | - | 29 | - | 78 | 76 | 69
CC(=O)Nc1c(Br)cc2c(c1Br)Cc1cc([N+](=O)[O-])ccc1-2 | . | . | - | . | - | . | .
COc1ccccc1C(=O)NCCC(=O)NCc1cccs1 | - | - | - | - | - | - | .
Cc1ccc(S(=O)(=O)N2CCN(C(=O)C3=COCCO3)CC2)cc1C | - | - | - | - | - | - | .
COc1ccc2[nH]c(C)c(CCNC(=S)Nc3cc(C)cc(C)c3)c2c1 | - | . | - | - | - | - | .
COc1ccc(NS(=O)(=O)c2cccc(NC(=O)CCC(=O)c3cccs3)c2)cc1 | - | . | - | - | - | . | .
CN(C(=O)CSc1nc2ccccc2c(=O)n1-c1ccc(F)cc1)C1CCS(=O)(=O)C1 (centres undefined) | . | . | - | - | - | . | .
O=C(Nc1ccc(OC(F)F)cc1)c1cc[n+]([O-])cc1 | - | . | - | - | - | - | .
CCOC(=O)Cn1ccc(NC(=O)COc2ccc(F)cc2)n1 | - | - | - | - | - | - | .
Cc1oc(-c2cc(Cl)cc(Cl)c2)cc1C(=O)NCCc1ccccc1 | 51 | - | - | - | 93 | - | 78
CCOc1ccccc1NC(=O)Nc1ccc(Cl)cc1 | - | - | - | - | 90.2 | - | 89.6
NC(=O)Cn1cc(/C=N\NS(=O)(=O)c2ccc(Cl)cc2)c2ccccc21 | - | - | - | - | - | - | .
CCCOc1ccc(N2C(=O)CC(N(CCc3ccc(OC)cc3)C(=O)c3ccccc3)C2=O)cc1 (centres undefined) | - | - | - | - | - | - | .
CN(C)c1ccc(-c2ccnc3c2CC(C)(C(=O)Nc2ccccc2)O3)cc1 (centres undefined) | . | . | . | . | - | . | .
COc1cc(/C=C/c2sc3ccccc3[n+]2CCCS(=O)(=O)[O-])ccc1O | - | - | - | - | 56.0 | - | -
O=C1c2ccccc2C(Nc2cccc(C(F)(F)F)c2)N1Cc1ccco1 (centres undefined) | - | - | - | - | 63.2 | - | 32.7
CCOc1ccc(S(=O)(=O)Nc2cc(SCC(=O)O)c(O)c3ccccc23)cc1 | - | . | - | . | - | . | .
O=C(CSc1nc(-c2ccccc2Cl)ns1)Nc1ccc2c(c1)OCO2 | - | . | - | - | 87.0 | - | 80.0
CN(C)CCCN(C(=O)c1ccc(S(=O)(=O)N(C)C2CCCCC2)cc1)c1nc2ccc(F)cc2s1 | - | - | - | - | - | - | .
COC(=O)[C@@]1(C)CC[C@]2(C)CC[C@@]3(C)C(=CC(=O)C4[C@@]5(C)CC[C@H](O)C(C)(C)[C@@H]5CC[C@]43C)[C@H]2C1 (some centres undefined) | - | - | - | - | - | - | .
Cc1ccc(S(=O)(=O)N2CCOCC2)cc1NC(=O)CSc1nnc(COc2ccccc2F)n1N | . | . | - | . | - | . | .
COc1ccc(Cl)cc1C(=O)Nn1c(-c2cccs2)nc2ccccc2c1=O | - | - | - | - | - | - | .
CCN(CC)c1ccc2c(C)c(Cl)c(=O)oc2c1 | - | - | - | - | - | - | .
SMILES | SKKanGAS inh | Beta cell apopt | GRIN3A LBD mod | Mdm2-MdmX inh | MPTP block | CSC inhib | MPTP counter
O=C(COc1ccccc1)N=C1SC2CS(=O)(=O)CC2N1c1ccc(F)cc1 (centres undefined) | - | - | - | - | - | - | .
Cc1nc2ccccc2n1C1CC(=O)N(Cc2ccccc2)C1=O (centres undefined) | - | - | - | - | 65 | - | 58
COC(=O)c1ccc(OC)c(CN2CCCN(Cc3cc(C)ccc3C)S2(=O)=O)c1 | - | - | - | - | - | - | .
O=C(Nc1ccc(Cl)cc1)C1=Cc2ccccc2OC1 | - | - | 20 | - | 89 | - | 108
Cc1ccc(-c2nc3ccc([N+](=O)[O-])cc3[nH]2)cc1 | - | - | 25 | - | 76 | - | 82
Cc1cccc(NC(=O)C2C(c3ccccc3)C2(Cl)Cl)c1C (centres undefined) | - | - | - | - | 71 | - | 77

Screening data (PubChem)
